Where “and” joins values, the source holds several entries; their conditions need not be identical. Identical values can stand only once. Compounds without any hit were thinned out: in the full panel of roughly 83,000, 20% have a hit.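 The endpoint reported here, percent growth, reads 100 for growth as untreated, 0 for no net growth and -100 for all cells dead.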 Calls of active or inactive are those of the source. How the source made its calls: active means growth percent below 10; inactive means the rest. Starred links: 1 amine or outer side, 2 acyl side, 3 side chain; linkers in the order of their positions; H or OH if unused. Positions of bridges follow the written chain, without caps; N, C: chain ends. Non-standard residues stand in square brackets, D forms with d. Residues, ends and D or L forms follow the SMILES beside them. Chains are numbered I, II in the order given. Actinocin(9to1) = Cc1c2oc3c(C)ccc(C(=O)[*:1])c3nc-2c(C(=O)[*:2])c(N)c1=O; aThr = C[C@H](O)[C@H](N)C(=O)O; NMeV = CN[C@H](C(=O)O)C(C)C; Sar = CNCC(=O)O
Key:
Assay in all cases: NCI-60 one-dose screen, 48 h (100 = growth as untreated, 0 = no growth, -100 = all killed)
[1] = tested on: HT29 colon
[2] = tested on: SNB-75 CNS
[3] = tested on: SNB-19 CNS
[4] = tested on: U251 CNS
[5] = tested on: SK-MEL-5 melanoma
[6] = tested on: UACC-62 melanoma
[7] = tested on: LOX IMVI melanoma
[8] = tested on: SK-MEL-28 melanoma
[9] = tested on: SK-MEL-2 melanoma
[10] = tested on: EKVX NSCLC

Measured: growth

COc1cc(C(C)(C)C)cc(OC)c1C(O)(c1c(OC)cc(C(C)(C)C)cc1OC)c1c(OC)cc(C(C)(C)C)cc1OC
active: [1]; 10 µM -100% | [2]; 10 µM -94.1% | [3]; 10 µM -96.1% | [4]; 10 µM -91.6% | [5]; 10 µM -93.7% | [6]; 10 µM -86.3% | [7]; 10 µM -69.2% | [8]; 10 µM -99.4% | [9]; 10 µM -59.1% | [10]; 10 µM -50.5%

BrC/C=C/C[P+](c1ccccc1)(c1ccccc1)c1ccccc1
inactive: [1]; 10 µM 60% | [3]; 10 µM 46.6% | [4]; 10 µM 18.2% | [5]; 10 µM 53.9% | [6]; 10 µM 52.8% | [8]; 10 µM 53.2% | [9]; 10 µM 78.7% | [10]; 10 µM 70.2%
active: [7]; 10 µM 2.3%

CN1CCN(c2ccc3nc(-c4ccc5nc(-c6ccc(O)cc6)[nH]c5c4)[nH]c3c2)CC1
inactive: [1]; 10 µM 82.1% | [2]; 10 µM 54.9% | [3]; 10 µM 106% | [4]; 10 µM 87.5% | [6]; 10 µM 39.5% | [7]; 10 µM 93.9% | [9]; 10 µM 108% | [10]; 10 µM 105%
active: [5]; 10 µM -19.3%

O=c1[nH]cc(F)c(=O)[nH]1
45.5% (inactive) and -28.2% (active): [5]; 10 µM
inactive: [1]; 10 µM 43.6% and 42.6% | [1]; 25 µM 27.1% | [1]; 50 µM 31.4% | [2]; 10 µM 73.5% and 90.2% | [2]; 25 µM 65.9% | [2]; 50 µM 63.8% | [3]; 10 µM 75.7% and 83.3% | [3]; 25 µM 65.9% | [3]; 50 µM 66.7% | [4]; 10 µM 74.7% and 78.7% | [4]; 25 µM 50.3% | [4]; 50 µM 61.1% | [5]; 25 µM 33.7% | [5]; 50 µM 59.5% | [6]; 10 µM 51.9% and 48.4% | [6]; 25 µM 39.7% | [6]; 50 µM 54% | [7]; 10 µM 41.7% and 51% | [7]; 25 µM 30.4% | [7]; 50 µM 35.7% | [8]; 10 µM 62.2% | [8]; 50 µM 50.9% | [9]; 10 µM 71.4% and 106% | [9]; 25 µM 95.5% | [9]; 50 µM 73% | [10]; 10 µM 74.3% and 82.4% | [10]; 25 µM 58.4% | [10]; 50 µM 62.8%

COc1ccc2c(C)cc(N/N=C/c3sccc3C)nc2c1
active: [6]; 100 µM -100%

Nc1ccc2cc(Br)c3ccccc3c2c1
inactive: [1]; 10 µM 87.9% | [2]; 10 µM 50% | [3]; 10 µM 56.3% | [4]; 10 µM 65.6% | [5]; 10 µM 75.3% | [6]; 10 µM 73.8% | [8]; 10 µM 80.8% | [9]; 10 µM 103% | [10]; 10 µM 31.3%

CSc1ccc2c(c1)C(N1CCN(C)CC1)Cc1ccccc1S2 (stereo unspecified)
inactive: [3]; 10 µM 54.7% | [4]; 10 µM 33.3% | [10]; 10 µM 55.9%
active: [1]; 10 µM -15.9% | [2]; 10 µM 0.687% | [5]; 10 µM -86.6% | [6]; 10 µM -69.5% | [7]; 10 µM -5.64% | [8]; 10 µM -63.8%

N#C/C(=C1C=C/C(=N\O)C(Cl)=C\1)c1ccccc1
inactive: [1]; 10 µM 23% | [2]; 10 µM 59.4% | [3]; 10 µM 80.5% | [5]; 10 µM 46.8% | [6]; 10 µM 26.2% | [8]; 10 µM 68.9%
active: [7]; 10 µM 1.14%

Cc1ccc2nc(N/N=C/c3ccc(C)s3)cc(C)c2c1
active: [6]; 100 µM -99.1% and -100%

Cc1c2oc3c(C)ccc(C(=O)N[C@@H]4C(=O)N[C@H](C(C)C)C(=O)N5CCC[C@H]5C(=O)N(C)CC(=O)N(C)[C@@H](C(C)C)C(=O)O[C@H]4C)c3nc-2c(C(=O)N[C@@H]2C(=O)N[C@H](C(C)C)C(=O)N3CCC[C@H]3C(=O)N(C)CC(=O)N(C)[C@@H](C(C)C)C(=O)O[C@H]2C)c(N)c1=O (I: [aThr][dV]P[Sar][NMeV] / II: [aThr][dV]P[Sar][NMeV]; ester I:1-I:C, II:1-II:C; linker I:N-II:N via Actinocin(9to1))
active: [1]; 10 µM -24.1% | [2]; 10 µM -73.6% | [3]; 10 µM -0.258% | [4]; 10 µM 6.96% | [5]; 10 µM -94.8% | [6]; 10 µM -74.5% | [7]; 10 µM 9.98% | [9]; 10 µM -53.1% | [10]; 10 µM -11%
inactive: [1]; 0.0025 µM 29.4% | [2]; 0.0025 µM 39.6% | [3]; 0.0025 µM 38.2% | [4]; 0.0025 µM 22.1% | [5]; 0.0025 µM 30.8% | [6]; 0.0025 µM 36.5% | [7]; 0.0025 µM 24.3% | [9]; 0.0025 µM 75.4% | [10]; 0.0025 µM 54%

Cc1cc(NCCCN(C)C)c2ccc3c(ccc4c(NCCCN(C)C)cc(C)nc43)c2n1
active: [1]; 10 µM -50.9% | [2]; 10 µM -90% | [3]; 10 µM -32.8% | [4]; 10 µM -30.5% | [5]; 10 µM -97.6% | [6]; 10 µM -96.9% | [7]; 10 µM -76% | [8]; 10 µM -97.6% | [9]; 10 µM -62.8% | [10]; 10 µM -34.1%

CN(C)CCC(=O)c1c[nH]c2ccccc12
inactive: [1]; 10 µM 101% | [2]; 10 µM 99.8% | [3]; 10 µM 112% | [4]; 10 µM 106% | [5]; 10 µM 113% | [6]; 10 µM 113% | [7]; 10 µM 103% | [8]; 10 µM 115% | [9]; 10 µM 105% | [10]; 10 µM 111%

Cc1cnc(/C=N\NC(N)=S)c2cccc(N)c12
inactive: [1]; 10 µM 35.8% | [3]; 10 µM 24% | [4]; 10 µM 25% | [5]; 10 µM 54.8% | [8]; 10 µM 34.5% | [10]; 10 µM 29.5%
active: [2]; 10 µM -2.85% | [6]; 10 µM -15.7% | [7]; 10 µM 6.91% | [9]; 10 µM -6.16%

CCCCCCCCCCCCCCCCCN
inactive: [1]; 10 µM 98.9% | [2]; 10 µM 92.6% | [3]; 10 µM 102% | [4]; 10 µM 96.3% | [5]; 10 µM 103% | [6]; 10 µM 102% | [7]; 10 µM 102% | [8]; 10 µM 101% | [9]; 10 µM 110%

S=c1[nH]nc(Cc2ccccc2)c(=S)[nH]1
inactive: [1]; 10 µM 97.4% | [2]; 10 µM 92.8% | [3]; 10 µM 109% | [4]; 10 µM 100% | [5]; 10 µM 110% | [6]; 10 µM 110% | [7]; 10 µM 94.4% | [8]; 10 µM 114% | [9]; 10 µM 104% | [10]; 10 µM 97.8%

O=C(/C(=C/c1ccccc1)CBr)c1ccccc1
inactive: [1]; 10 µM 83.7% | [2]; 10 µM 48.6% | [3]; 10 µM 90.9% | [4]; 10 µM 78.6% | [5]; 10 µM 87.7% | [6]; 10 µM 72.7% | [7]; 10 µM 44.3% | [8]; 10 µM 94.4% | [9]; 10 µM 93.4% | [10]; 10 µM 82.1%
